Experimental data as given in ChEMBL document CHEMBL3988442, “University of Dundee, Small-Polar-MMV Screening Library” (2021).
Among all 48,000 compounds or so, about 13,000 (27%) showed an effect of 50% or more. This is one part of the list.

Each compound was assayed on Wolbachia pipientis (assay: Anti-Wolbachia Cell-Based Screen). Conditions: 5 µM.
Format: functional
Design: scale not given: in the data most compounds retested in dose-response had high values

Compound | Percent Effect
Cc1cc(-c2cnc(NC3CCCC3)nc2-c2ccoc2C)on1 | -4.074%
COCCN1CCCc2sc(C(=O)NCC3CCCO3)nc21 (configuration not stated) | 104.4%
Cc1cccc(CN2CCC3(CCC(CC(=O)N(C)C)CC3)CC2)n1.O=C(O)C(F)(F)F | -48.49%
CCN(CC)Cc1ccc(C(=O)NC2CCc3cc(F)ccc32)o1 (configuration not stated) | 6.12%
O=C(NCCCc1nnc2ccccn12)c1ccccc1C1CCNC1 (configuration not stated) | 3.583%
Cc1[nH]c(=O)sc1S(=O)(=O)N1CCCC1C(=O)NC1CC1 (configuration not stated) | 0.9374%
CCCC(=O)N1CCC(c2nn(C)c(=O)n2-c2ccccc2)CC1 | 0.6972%
N#Cc1cc(S(N)(=O)=O)ccc1NC1CCc2cc(Cl)ccc21 (configuration not stated) | -7.649%
Cc1nc(CN2CCCC(NCc3ccsc3)C2)no1 (configuration not stated) | 1.864%
O=C1N(Cc2cccc(F)c2F)CCCC1(O)CNCc1ccccn1 (configuration not stated) | -29.29%
c1cnn(CC2CN(c3ncnc4ccsc34)CCO2)c1 (configuration not stated) | -13.22%
CN(C)C(=O)CN1CCOCC2(CCN(CC3CCOCC3)CC2)C1.O=C(O)C(F)(F)F.O=C(O)C(F)(F)F | 8.025%
CC(C)Nc1nc2c(cc1C(=O)NCC1CC1)CCNCC2.O=C(O)C(F)(F)F.O=C(O)C(F)(F)F | -11.9%
CCN(CC)Cc1cc(C(=O)N2CCCC(O)(CO)C2)c(C)o1 (configuration not stated) | 4.357%
CC(C)c1cc(C(=O)NC2CCN(CC(N)=O)CC2)nn1C(C)(C)C | 128%
CC(=O)N1CCNCC1c1cccc(C(=O)N(C)C)c1 (configuration not stated) | -10.2%
CCS(=O)(=O)N1C[C@H]2CN(Cc3ccc(OC)cc3)C(=O)[C@H]2C1 | 106.9%
COc1cccc(CN2CCC3(COCc4cnc(N(C)C)nc43)C2)c1.O=C(O)C(F)(F)F (configuration not stated) | -4.622%
CCc1ccccc1OC1CN(C(=O)c2cccs2)C1 | 3.168%
CC(C)c1noc(CN(C)C(=O)c2ccccc2-c2nc[nH]n2)n1 | -15.19%
CCc1nc2n(n1)CC(NCc1ncc(-c3ccccc3)o1)CC2 (configuration not stated) | -4.969%
CCN(CC)C(=O)CCCNC(=O)Cc1nc(-c2ccco2)oc1C | -23.46%
Cc1csc(CN2C[C@@H]3COC[C@]3(COCC(=O)N(C)C)C2)n1.O=C(O)C(F)(F)F | 103.7%
O=C(NCCCO)Nc1cccc(C[S+]([O-])Cc2ccccc2)c1 (configuration not stated) | -4.621%
CC(C)C(C(=O)NC1CC1)n1cnc2cc(F)c(F)cc21 (configuration not stated) | 15.81%

Compound | Percent Effect
COCC(=O)N1CCC(c2cccc(Cc3ccc(F)cc3)n2)CC1 | -12.66%
CN(C)CCn1c(=O)n(C)c(=O)c2ccccc21.Cl | 110%
CCN(CC1CCCO1)C(=O)Nc1cc(OC)c(OC)cc1C (configuration not stated) | 1.885%
O=C(c1cnccn1)N1CCn2cnc(COCC3CC3)c2C1 | -16.54%
COCC1CN(C(=O)c2cccc(C)n2)Cc2nccn2C1.O=C(O)C(F)(F)F (configuration not stated) | -3.838%
CN(C)S(=O)(=O)N1CCN(CC2CCOc3ccccc3C2)CC1 (configuration not stated) | -1.148%
O=C(N1CCCC1)N1CCN(Cc2cccnc2)c2ncccc2C1.O=C(O)C(F)(F)F.O=C(O)C(F)(F)F | 101.8%
CC(NC(=O)Nc1cccnc1N1CCOCC1)c1ccccn1 (configuration not stated) | -6.169%
Cc1ccc(NC(=O)N2CCOC(C(N)=O)C2)cc1C(F)(F)F (configuration not stated) | 103.5%
Cc1nc(-c2ccccc2)ccc1C(=O)N1CCn2c(C)nnc2C1 | -4.566%
CCOc1ccc(C(C)NC(=O)N2CCC(C(N)=O)CC2)cc1OC (configuration not stated) | -11.4%
Cc1noc(C)c1CN(C)Cn1nccc1-c1cccnc1 | -3.571%
Cc1cc(C(F)(F)F)nc(CNC(=O)CCC2CCCCN2C)n1 (configuration not stated) | -1.594%
Cc1cc(CN(C)CCC(O)c2ccccc2)nn1C (configuration not stated) | -3.114%
O=C(Nc1ccc2occc2c1)N1CCCC(O)(CO)CC1 (configuration not stated) | -15.39%
Cc1ncc(CNC(CCO)C2CCCCC2)s1 (configuration not stated) | -8.339%
OCCNC1CSCCc2ccccc21 (configuration not stated) | -7.147%
COc1ccc(C(C(=O)O)N(C)CCN2CCOCC2)c(C)c1 (configuration not stated) | 5.185%
CCc1nc(CC(=O)NC(C#N)CC)cs1 (configuration not stated) | -7.062%
Cc1c(C2CCOC(C)(C)C2)nc(N)c(C#N)c1-c1ccc(O)cc1 (configuration not stated) | 105.2%
CC(CN1CCOCC1)NCc1nncn1C1CCCCC1 (configuration not stated) | -12.38%
CSCCC(O)C(=O)N(C)Cc1cnn(-c2ccc(F)cc2)c1 (configuration not stated) | 17.62%
O=S(=O)(c1ccc2c(c1)OCCO2)N1CCC(OCc2ccccn2)C1 (configuration not stated) | -6.121%
CCC(C)C(=O)Nc1ccc(CCN2CCOCC2)cc1 (configuration not stated) | 92.28%
CCc1cnc(N2CC[C@H]3[C@H]2CC(=O)N3c2cccnc2)nc1.O=C(O)C(F)(F)F.O=C(O)C(F)(F)F | -6.023%

Compound | Percent Effect
Clc1ccccc1-c1nnc(CSCCN2CCOCC2)o1 | -8.486%
Fc1ccc(NCc2ncc[nH]2)cc1Br | -22.04%
CC(C)[C@@H]1CN(S(=O)(=O)Cc2ccccc2)C[C@H]1C(=O)O | 3.081%
CS(=O)(=O)N1CCO[C@@H]2CN(C(=O)N3CCOCC3)CC[C@@H]2C1 | 93.86%
O=S(=O)(CC1CCCN1S(=O)(=O)c1cccnc1)c1ccccc1 (configuration not stated) | 115.5%
Cc1ccc([C@@H]2CN(C(=O)c3ccon3)C[C@H]2NC(=O)C2CC2)cc1 | -0.9032%
Cc1cccc(NCCNc2ccc(C#N)cn2)n1 | 14.53%
O=C(Cc1ccc(F)cc1)N1CCCCC1c1ccn2ccnc2n1 (configuration not stated) | -3.373%
CCn1c(CN(C)C)nnc1C1CCN(Cc2cccc(C#N)c2)CC1 | -18.18%
CCNC(=O)N1CCN(C(=O)c2cc(Cl)cc3cccnc23)CC1 | -12.31%
CCOC(=O)C1(Cc2cccc(OC)c2)CCN(Cc2ccon2)CC1 | 2.808%
CCn1nc(C)c(NC(=O)c2cc(NC(=O)C(C)C)n(C)n2)c1C | 2.528%
CN(CCSc1ccccc1)C(=O)c1cn2c(n1)CNCC2 | -0.3479%
Cn1ccc(C(=O)N2CCCC(Cc3cccc4ncccc34)C2)n1 (configuration not stated) | -23.19%
CN(C)c1nc(N)nc(CN2CCCC2c2ccsc2)n1 (configuration not stated) | 99.77%
O=C(O)C(F)(F)F.O=C1NC2(CCN(C(=O)N3CCOCC3)CC2)CC1c1cccnc1 (configuration not stated) | 179.1%
CN(C)C(=O)[C@@H]1CCO[C@@H]2CCN(CCc3ccccc3)C[C@@H]21.O=C(O)C(F)(F)F | 0.9995%
COc1cccc(-c2noc(C3CCN(Cc4ccc(C)cc4)C3)n2)c1.Cl (configuration not stated) | 91%
COCC(C)(C)NC(=O)CC(c1ccccc1)C(F)(F)F (configuration not stated) | 0.4415%
O=c1c2cccnc2cnn1CC(O)c1cccc(Cl)c1 (configuration not stated) | -24.01%
CN(C(=O)c1ccc(Cl)cc1)C1CCN(c2ccccn2)CC1 | 98.58%
CCc1n[nH]c(C2CN(CCc3ccncc3)CCO2)n1 (configuration not stated) | 1.737%
Cc1nc(CN2C[C@@H]3CN(C(=O)c4cnccn4)C[C@@H]3C2)cs1.O=C(O)C(F)(F)F | 0.3524%
COCC(=O)N[C@H]1C[C@H]2C(=O)NC[C@@H](CCC(=O)NC3CC3)N2C1 | -1.651%
CNC(=O)[C@@]12CCC3(CCN(C(=O)C(C)C)CC3)[C@@H]1CN(S(C)(=O)=O)C2 | 104.1%

Compound | Percent Effect
Cc1ccccc1C(=O)NC[C@@H]1CCN(C(=O)c2cccn2C)C[C@H]1O | 2.167%
COc1ncccc1C(=O)N(C)Cc1nc(-c2ccccn2)no1 | 0.08907%
O=C(c1cccc(F)c1)N1CCCN(Cc2cscn2)CC1 | 112.5%
CN(C)C(=O)N1CCC2(CC1)CCN(c1ncccn1)C2.O=C(O)C(F)(F)F | 115.8%
N#Cc1cc(S(N)(=O)=O)ccc1NC1CCc2c(F)cccc21 (configuration not stated) | -10.31%
CCc1nc(CCNc2ncccc2C#N)sc1C | -8.813%
COC(=O)C(CCSC)NC(=O)Cc1c(C)nn(-c2ccccc2)c1C (configuration not stated) | -1.135%
Cc1ccc(OCCC(=O)N2CCCC(n3nc(C)nc3C)C2)cc1 (configuration not stated) | 93.22%
CCN1CC2(CC1=O)CN(C(=O)NC(C)C)CCN(S(C)(=O)=O)C2 (configuration not stated) | 100.8%
CCOCCCOC(=O)c1ccc2c(c1)[nH]c(=O)n2C | -4.386%
CCCOC1CCCN(c2ncnc3c2CCN(C(=O)C2CC2)C3)C1 (configuration not stated) | 1.517%
CN(c1ncc(C(N)=O)cc1Cl)C1CCC(c2ccccc2)CC1 (configuration not stated) | -13.88%
CCc1cc(NCc2cccnc2N2CCCCC2)n2ncnc2n1 | -26.62%
NC(=O)c1csc(N2C[C@@H](CN3CCC(O)CC3)[C@@H](CO)C2)n1 | 99.75%
Cc1nc2c(c(NCCNC(=O)C(C)C)n1)Cc1ccccc1OC2 | 89.1%
CCn1cnnc1CNC(=O)N1CCCCCC1 | 138.5%
CN[C@@H](C)C(=O)N(Cc1cccc(C)c1)Cc1ccccc1OC | 4.64%
CN(C)C(=O)CS(=O)(=O)Cc1ccn(-c2cccc(F)c2)n1 | 3.991%
NC(=O)CN1CCCC(c2ccnc(Nc3ncccn3)c2)C1 (configuration not stated) | 104.7%
CS(=O)(=O)N1CCC(OCCCc2ccccc2)C1 (configuration not stated) | -9.606%
CC(=O)NC1CCCN(Cc2ccc(OCc3ccccn3)cc2)C1 (configuration not stated) | -5.429%
O=C(CSCc1ccncc1)NCc1csc(Br)c1 | 146.4%
